# Laboratory results from ChEMBL document CHEMBL3988442, “University of Dundee, Small-Polar-MMV Screening Library” (2021).
# About 1,000 (1.4%) of roughly 69,000 compounds showed an effect of 50% or more. Only a selection was taken, and strong results are over-represented in it overall.
# System: Leishmania donovani
# Experiment: Leishmania intramacrophage assay
# Assay type: functional, organism-based
# Set-up: scale not given: in the data most compounds retested in dose-response had high values
structure (smiles),measurement,setting,value
Cn1cc(C2CN(C(=O)Cc3coc(-c4ccccc4)n3)CCO2)cn1 (stereo not given),Percent Effect,"30.3 µM, […]",1.481%
COc1ccccc1CCN(C)C(=O)NC(C)c1nncn1C (stereo not given),Percent Effect,"30 µM, 30.03 µM",13.36%
COc1cc(CN2CCC(COCc3ccccc3)CC2)cc(OC)c1,Percent Effect,"30.3 µM, […]",11.79%
CCc1ccc(Cn2nccc2NC(=O)C2CCS(=O)(=O)C2)cc1 (stereo not given),Percent Effect,"30.3 µM, […]",28.09%
COc1ccc(-c2nnc([C@H]3CCN(C4CCC4)C3)o2)cc1,Percent Effect,"30.3 µM, […]",5.132%
O=C(c1ccc(Cn2ccccc2=O)o1)N1CCSCC1,Percent Effect,30 µM,34.1%
Cc1nc2c(c(NCc3ccc(-c4ccccn4)s3)n1)CCNCC2,Percent Effect,"30.3 µM, […]",74.83%
c1ccc(-c2nc3c(c(NCCn4cccc4)n2)CCNCC3)nc1,Percent Effect,"30.3 µM, […]",4.707%
Cc1nc2c(c(NC3CCN(Cc4ccccc4)CC3)n1)CCNCC2,Percent Effect,"30.3 µM, […]",8.424%
Cc1nc2c(c(NCc3nc4ccccc4s3)n1)CCNCC2,Percent Effect,"30.3 µM, […]",11.81%
Cc1nc2c(c(NCC(c3ccccc3C)N(C)C)n1)CCNC2 (stereo not given),Percent Effect,"30.3 µM, […]",37.15%
Cc1nc2c(c(NCC3Cc4ccccc4CN3C)n1)CCNCC2 (stereo not given),Percent Effect,"30.3 µM, […]",11.22%
Cc1nc2c(c(NCc3cc4ccccc4s3)n1)CCNCC2,Percent Effect,"30.3 µM, […]",99.76%
Cc1nc2c(c(NCC(O)c3ccccc3Cl)n1)CCNCC2 (stereo not given),Percent Effect,"30.3 µM, […]",52.68%
c1ccc(-c2nc3c(c(NCCn4ccnn4)n2)CCNCC3)nc1,Percent Effect,"30.3 µM, […]",12.83%
COC[C@@]12CCC[C@@H]1CN(C(=O)CN(C)C)C2.O=C(O)C(F)(F)F,Percent Effect,"30.3 µM, […]",2.882%
CCc1cnc(CCNC(C)CC(=O)Nc2cccc(C)c2C)s1 (stereo not given),Percent Effect,"30.3 µM, […]",0.8494%
COCC1CN(Cc2cccc(C#N)c2)Cc2nccn2C1 (stereo not given),Percent Effect,"30.3 µM, […]",20.19%
CNC[C@H]1CC[C@H](c2cc(CN(C)S(=O)(=O)N(C)C)n(C)n2)CC1.Cl,Percent Effect,"30.3 µM, […]",29.88%
COCC1CC2(CCN(C(=O)c3ccc(C)nc3)CC2)CO1.O=C(O)C(F)(F)F (stereo not given),Percent Effect,"30.3 µM, […]",25.55%
CN(C)[C@@H]1CCN(C(=O)NC2CCCC2)[C@H]1Cc1cnn(C)c1.O=C(O)C(F)(F)F,Percent Effect,"30 µM, 30.03 µM",11.61%
Cc1cc(N2CCC(c3nccn3Cc3cscn3)CC2)ccn1,Percent Effect,"30.3 µM, […]",-14.56%
Cc1ccc(-c2nc(CNS(=O)(=O)N(C)C)[nH]c2-c2ccccn2)cc1,Percent Effect,"30.3 µM, […]",30.48%
Cc1ccc(-c2nc(CNC(C)CCO)[nH]c2-c2ccccn2)cc1 (stereo not given),Percent Effect,"30.3 µM, […]",67.9%
COCC(C)NCc1nc(-c2ccc(C)cc2)c(-c2ccccn2)[nH]1 (stereo not given),Percent Effect,"30.3 µM, […]",71.58%
CN(C)S(=O)(=O)NCc1nc(-c2cccc(F)c2)c(-c2ccccn2)[nH]1,Percent Effect,"30.3 µM, […]",3.232%
Cc1cnn(CC(C)NCc2nc(-c3ccccn3)no2)c1 (stereo not given),Percent Effect,"30.3 µM, […]",2.286%
COCc1ccc(C(=O)N2CCOCC2c2ccc(C)o2)cc1 (stereo not given),Percent Effect,"30.3 µM, […]",18.1%
O=C(O)C(F)(F)F.c1ccc(C[C@H]2CN(C3CCOCC3)CC[C@H]2OCC2CC2)cc1,Percent Effect,"30.3 µM, […]",14.89%
O=C(COc1coc(CN2CCCCCC2)cc1=O)c1ccccc1,Percent Effect,"30 µM, 30.03 µM",12.38%
Cc1cc(C)c2c(NCC3(O)CCCCC3)ncnc2n1,Percent Effect,"30.3 µM, […]",-4.66%
CC(c1c(F)cccc1F)N1CCN(Cc2nccn2C)CC1 (stereo not given),Percent Effect,"30.3 µM, […]",28.44%
O=C(N1CCCC1)N1CCc2ncnc(C3CCOC3)c2CC1 (stereo not given),Percent Effect,"30 µM, 30.03 µM",-0.6847%
CN(Cc1cc2cc(F)ccc2[nH]1)C(=O)C1CC(=O)N(C(C)(C)C)C1 (stereo not given),Percent Effect,"30.3 µM, […]",55.15%
CCN1CC(C(=O)N(C)Cc2cc3cc(F)ccc3[nH]2)CC1=O (stereo not given),Percent Effect,"30.3 µM, […]",16.63%
CN(Cc1cc2cc(F)ccc2[nH]1)C(=O)C1CC(=O)N(C2CC2)C1 (stereo not given),Percent Effect,"30.3 µM, […]",14.52%
COC(=O)c1ccc(F)c(Cn2nc(C)cc2C)c1,Percent Effect,"30.3 µM, […]",38.02%
O=S(=O)(NC(CO)Cc1c[nH]c2ccccc12)c1cncc(F)c1 (stereo not given),Percent Effect,"30.3 µM, […]",19.78%
Cc1ccc(C(=O)N2CCc3c(COCC4CC4)cncc3C2)o1,Percent Effect,"30.3 µM, […]",-21.23%
COCc1nc(CNc2cccc(-c3nc(C)c(C)o3)c2)cs1,Percent Effect,"30.3 µM, […]",3.012%
COCc1nc(CNc2cccc(-c3csc(C)n3)c2)cs1,Percent Effect,"30.3 µM, […]",-17.78%
COCc1nc(CNc2cccc(-c3ncon3)c2)cs1,Percent Effect,"30.3 µM, […]",70.63%
N#Cc1nccnc1NC1CCN(c2ccccc2Br)C1 (stereo not given),Percent Effect,"30.3 µM, […]",-7.134%
CCc1ccc(CNCC2CCN(CCO)CC2)cc1,Percent Effect,"30.3 µM, […]",73.93%
OCCN1CCC(CNCc2cn(-c3ccccc3)nn2)CC1,Percent Effect,"30.3 µM, […]",-6.29%
OCCN1CCC(CNCc2ccc(N3CCCCC3)cc2)CC1,Percent Effect,"30.3 µM, […]",79.78%
Cc1ncccc1CNCC1CCN(CCO)CC1,Percent Effect,30 µM,29.11%
NC(=O)c1ccc(CNCC2CCN(CCO)CC2)cc1,Percent Effect,"30.3 µM, […]",-0.3402%
OCCN1CCC(CNCc2ccc(Br)cc2)CC1,Percent Effect,"30.3 µM, […]",77.88%
Cc1ccc(CNCC2CCN(CCO)CC2)cc1,Percent Effect,"30.3 µM, […]",-12.85%
CS(=O)(=O)c1ccc(CNCC2CCN(CCO)CC2)cc1,Percent Effect,"30 µM, 30.03 µM",7.016%
N#Cc1ccc(CNCC2CCN(CCO)CC2)cc1,Percent Effect,"30 µM, 30.03 µM",18.87%
Cn1cc(CC2CC(=O)N(Cc3ccccc3OC(F)F)C2=O)cn1 (stereo not given),Percent Effect,"30.3 µM, […]",7.915%
Cl.NC1CCN(C(=O)c2c(F)cccc2Br)CC1,Percent Effect,"30.3 µM, […]",2.162%
COc1ccc([C@@H]2CN(c3cnccn3)C[C@H]2N(C)C)cc1,Percent Effect,"30.3 µM, […]",-8.819%
CC(C)Cn1cc(NC(=O)NC(C)(C)c2nccs2)cn1,Percent Effect,"30.3 µM, […]",-3.295%
CCN(CC1CN(Cc2nccn2CC)CCO1)c1cccnn1 (stereo not given),Percent Effect,"30.3 µM, […]",7.569%
CCS(=O)(=O)N1CCC(NC(=O)c2cc(C(C)C)ccc2O)CC1,Percent Effect,30 µM,11.27%
CC(=O)N1CCC1c1cc(N2CCNC(=O)C2)nc(C)n1 (stereo not given),Percent Effect,"30.3 µM, […]",23.92%
Cc1cnc(CN2CCCC(c3cc(C(N)=O)[nH]n3)C2)o1 (stereo not given),Percent Effect,"30 µM, 30.03 µM",5%
c1ccc(-c2nnc(CN3CCOC(Cn4cccn4)C3)o2)cc1 (stereo not given),Percent Effect,30 µM,14.93%
Cn1ncc2c1CN(Cc1ccccc1F)CC2COCC1CC1.O=C(O)C(F)(F)F.O=C(O)C(F)(F)F (stereo not given),Percent Effect,"30.3 µM, […]",24.46%
Cc1ccc(CN2Cc3c(cnn3C)C(COCC3CC3)C2)s1 (stereo not given),Percent Effect,"30.3 µM, […]",92.44%
Cn1cc(CN2Cc3c(cnn3C)C(COCC3CC3)C2)cn1.O=C(O)C(F)(F)F.O=C(O)C(F)(F)F (stereo not given),Percent Effect,"30.3 µM, […]",-2.121%
Cn1ncc2c1CN(Cc1ccc(F)cc1)CC2COCC1CC1.O=C(O)C(F)(F)F.O=C(O)C(F)(F)F (stereo not given),Percent Effect,"30.3 µM, […]",51.09%
Cc1ccc(CN2Cc3nnn(C)c3C(COCC3CC3)C2)s1.O=C(O)C(F)(F)F (stereo not given),Percent Effect,"30.3 µM, […]",19.91%
Cn1ncc2c1CN(Cc1cccnc1)CC2COCC1CC1.O=C(O)C(F)(F)F.O=C(O)C(F)(F)F.O=C(O)C(F)(F)F (stereo not given),Percent Effect,"30 µM, 30.03 µM",26.28%
CNC(=O)[C@H]1C[C@@H]2CN(S(=O)(=O)c3ccc(C)cc3)C[C@@H]2N1C.O=C(O)C(F)(F)F,Percent Effect,"30.3 µM, […]",7.67%
CC(=O)Nc1nc(-c2ccc(F)cc2)c[nH]1,Percent Effect,"30.3 µM, […]",-6.024%
NCCC(=O)N1CCC2(CC1)CN(C(=O)Cc1ccc(Cl)cc1)CCO2,Percent Effect,"30.3 µM, […]",-0.5643%
CN1CC(=O)N(c2ccsc2)CC12CCN(S(C)(=O)=O)C2.O=C(O)C(F)(F)F (stereo not given),Percent Effect,"30 µM, 30.03 µM",2.434%
COCCN1C[C@@H]2[C@@H](OC)CCN(Cc3ccco3)[C@@H]2C1.O=C(O)C(F)(F)F.O=C(O)C(F)(F)F,Percent Effect,"30.3 µM, […]",5.523%
COCCN1C[C@@H]2[C@@H](OC)CCN(Cc3ccc(C)o3)[C@@H]2C1.O=C(O)C(F)(F)F.O=C(O)C(F)(F)F,Percent Effect,"30.3 µM, […]",53%
COCCN1C[C@H]2[C@@H](C1)N(Cc1ccc(C)o1)CC[C@H]2OC,Percent Effect,"30 µM, 30.03 µM",22.66%
CC(c1ccccn1)N(C)Cc1ccc(CCC(C)(C)O)cc1 (stereo not given),Percent Effect,"30.3 µM, […]",34.83%
C/C(=C\c1ccco1)CN(C)C(C)c1ccccn1 (stereo not given),Percent Effect,"30.3 µM, […]",72.9%
CCC(CO)N(C/C(C)=C/c1ccco1)Cc1ccccn1 (stereo not given),Percent Effect,"30.3 µM, […]",3.364%
O=C(c1cscn1)N1CCCCC1c1nc2cc(F)ccc2[nH]1 (stereo not given),Percent Effect,"30.3 µM, […]",28.33%
CCS(=O)(=O)NCCCNCc1c(C)nn(C)c1N(C)C,Percent Effect,30 µM,-21.2%
O=C(O)C(F)(F)F.O=C1CC(c2ccccc2)C2(CCN(CC3CC3)CC2)N1 (stereo not given),Percent Effect,"30 µM, 30.03 µM",17.34%
CCc1nc(C2CCCN2C(=O)Cc2cccs2)no1 (stereo not given),Percent Effect,30 µM,2.577%
Cc1cc(S(=O)(=O)NCC(C)(C)N)c(F)cc1F.Cl,Percent Effect,"30.3 µM, […]",25.52%
CCOc1nc2cnccc2n(CC(=O)NCc2ccco2)c1=O,Percent Effect,"30.3 µM, […]",-11.31%
CCn1nc(C)c2nc(C)nc(NCCc3ccccc3)c21,Percent Effect,"30.3 µM, […]",36.57%
CCCc1nc(NCCc2ccccc2)c2c(n1)c(C)nn2CC,Percent Effect,"30.3 µM, […]",98.89%
CCc1nc(NCCCn2cccn2)c2c(n1)c(C)nn2CC,Percent Effect,"30.3 µM, […]",-48.93%
CCCc1nc(NCCCOC)c2c(n1)c(C)nn2CC,Percent Effect,"30.3 µM, […]",-43.63%
CCCc1nc(NCCCn2cccn2)c2c(n1)c(C)nn2CC,Percent Effect,"30.3 µM, […]",56.39%
CCn1nc(C)c2nc(C)nc(NCCCn3cccn3)c21,Percent Effect,"30.3 µM, […]",-10.11%
CCCc1nc(NCCCO)c2c(n1)c(C)nn2CC,Percent Effect,"30 µM, 30.03 µM",3.921%
CCCc1nc(NCCOC)c2c(n1)c(C)nn2CC,Percent Effect,"30.3 µM, […]",9.64%
CCCc1nc(NCCCOCC)c2c(n1)c(C)nn2CC,Percent Effect,"30.3 µM, […]",51.09%
CCCNC(=O)CSCc1ccc(S(=O)(=O)N(C)C)o1,Percent Effect,"30.3 µM, […]",6.939%
Nc1nc2c(c(NCC(c3cccnc3)N3CCOCC3)n1)CCNC2 (stereo not given),Percent Effect,"30.3 µM, […]",45.62%
CCC(Nc1nnnn1-c1ccccc1)C(=O)NCc1cccs1 (stereo not given),Percent Effect,"30.3 µM, […]",14.73%
Cc1cnc(C(=O)N2Cc3ncn(C)c3C(COCC(C)C)C2)cn1.O=C(O)C(F)(F)F (stereo not given),Percent Effect,"30.3 µM, […]",30.84%
CN(CCc1noc(C2CC2)n1)C(=O)C1(N2CCCC2)CCCC1,Percent Effect,"30.3 µM, […]",28.86%
Cc1cc(NC(=O)NCCc2cccs2)n(C)n1,Percent Effect,"30 µM, 30.03 µM",-9.195%
O=C(CN1CCCS1(=O)=O)NCCOc1ccc2c(c1)CCC2,Percent Effect,"30 µM, 30.03 µM",22.18%
CCc1nc(C2CCCN2c2ncc(C(N)=O)cc2Cl)no1 (stereo not given),Percent Effect,"30.3 µM, […]",-6.943%
